The entries come from a sample that favours hits as a whole.
Pf Dd2 inh – inhibitors of Plasmodium falciparum Dd2 growth | 4.3% of 120,000 active | Potency, µM (doses to about 28.9 µM), actives largely listed as inhibitors | P. falciparum Dd2 growth, SYBR Green, 72 h | AID 1347417; active means well fitted inhibition curve with a large enough effect; further: nearly all actives have a fitted effect of over 65% in size
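Readout: SYBR Green fluorescence, 485 nm excitation, 535 nm emission, after ~16 h lysis at 37C. Before that, Dd2-infected red cells (2.5% hematocrit) grew 72 h with compound, 29 uM top final concentration.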
Of the large screens only hits and unclear results are named; the others gave an inactive call.

CCc1cccc(NC(=O)c2cc3c(=O)n(Cc4ccccc4)ccc3nc2C)c1	none
CCOc1ccccc1CN1CCC2(CCN(C(=O)Cc3ccc(F)cc3)CC2)Oc2ccccc21	Pf Dd2 inh 8.9µM
CCCNC(=O)N[C@H]1C[C@@](O)(C(=O)N[C@H](C)C(N)=O)C[C@@H](O)[C@@H]1O	none
Cc1cn2nc(C(=O)N3CCC(NC(=O)c4ccsc4)CC3)cc2c(=O)[nH]1	none
O=C(c1nccc2ccccc12)N1CCC(n2cc(-c3nc(-c4ccccc4)no3)nn2)C1 (configuration not stated)	none
COc1ccc(N2C(=O)CSC23C(=O)N(C)c2ccccc23)cc1Cl (configuration not stated)	none
O=S(=O)(c1ccccc1)N1CCCC(c2nc(CCOc3ccc(F)cc3)no2)C1 (configuration not stated)	none
COc1ccc(NC(=O)C2CCCCC(=O)N2)cc1F (configuration not stated)	none
O=C(c1ccccc1F)N1CCC(c2nn(Cc3ccccc3)c(=O)[nH]2)CC1	none
CCN1CCCCC12Cc1ccccc1CN(C(=O)CCC(=O)O)C2 (configuration not stated)	none
Cc1ccc(CN(Cc2cccn2-c2nnc(N3CCCC3=O)s2)C(=O)Nc2cc(C)cc(C)c2)cc1	Pf Dd2 inh 3.2µM
Cc1ccc2nc(CO[C@H]3CN(Cc4ccc(S(C)(=O)=O)cc4)C[C@H]3F)[nH]c2c1	none
CN(C)CCCNC(=O)c1cc2c(n1C)CCN(Cc1ccc(F)cc1)C2	none
O=C(NCc1ccc2c(c1)OCO2)c1ccc2c(c1)CC(=O)N2Cc1ccc(F)cc1	none
CCOc1ccc(NC(=O)N(Cc2c[nH]c3ccccc23)C2CCCCC2)cc1	none
CCCn1c(C)cnc1CC1CCCN(S(=O)(=O)c2cc(OC)ccc2OC)C1 (configuration not stated)	Pf Dd2 inh 1.3µM
O=C(NCCc1ccccn1)C1CN(S(=O)(=O)c2cccnc2)CC12CCCCC2 (configuration not stated)	none
CC(=O)N1CCC(Cc2ccc(C(=O)O)cc2)CC1	none
Cn1cccc1C(=O)NC1CCN(C(=O)N2CC3CC(C2)[C@H]2CCCC(=O)N2C3)CC1 (some centres not stated)	none
COc1ccc(CC(=O)N2CCC(Cc3nc(-c4ccc(OC)cc4)no3)CC2)cc1	none
COc1ccc(-n2cc(CN3CCC(O)CC3)c(-c3cccc(F)c3)n2)cc1	Pf Dd2 inh 13µM
CCOc1ccc2oc(=O)cc(CN3CCN(Cc4ccc(C)cc4)CC3)c2c1	none
Cc1cc(C(=O)N2CCCCCCNC(=O)[C@@H]3C[C@@H](c4nc(Cc5ccccc5)no4)C[C@@H]32)n(C)n1	none
COc1ccc(Cl)cc1NC(=O)c1c(NCc2cccnc2)sc2c1CCCC2	Pf Dd2 inh 11µM
O=C(Cn1c(=O)c2c(n1Cc1ccccc1)CN(Cc1ccccc1)CC2)NCc1cccc(Cl)c1	none
COc1ccc(-c2cn3c(n2)sc2cc(C(=O)Nc4cc(Cl)ccc4C)ccc23)cc1	none
Cc1ccccc1-c1nccc2c(=O)cc(N3CCOCC3)oc12	none
COc1cccc(NC(=O)c2cc3c(N4CCSCC4)nc(C)cn3n2)c1	none
CCCn1cc(S(=O)(=O)c2ccccc2)c(=O)c2cc(F)c(N3CCCC3)cc21	none
Cc1ccc(-c2nc(CNC(=O)C3(N)CC3)[nH]c2-c2ccccn2)cc1	none
Cc1ccc(CN2CCN(C(=O)C3Cn4cccc4C(=O)N3Cc3cccnc3)CC2)cc1 (configuration not stated)	Pf Dd2 inh 12.6µM
Cc1ccc(C2Cn3nnc(-c4noc(CCc5ccccc5)n4)c3CO2)cc1 (configuration not stated)	none
O=C(N[C@H]1CCCNC1=O)C1=C[C@@H](NC(=O)c2cccnc2)[C@@H](O)[C@H](O)C1	none
c1cc(-c2noc([C@@H]3CCCN3C3CCC3)n2)cc(N2CCOCC2)n1	none
O=C1NC2(CCN(C(=O)c3ccc4c(c3)OCO4)C2)Oc2ccccc21 (configuration not stated)	none
C#CCNC(=O)c1nc(-c2ccsc2)c2cnccn12	none
COC(=O)c1c(NC(=O)c2ccc(S(=O)(=O)N(C)C3CCCCC3)cc2)sc2c1CCN(C)C2	Pf Dd2 inh 8.9µM
O=C(NC1CCCCC1)N1CCC(N2C(=O)C3(CCCCC3)C2c2ccncc2)CC1 (configuration not stated)	Pf Dd2 inh 5µM
COc1cc2c(cc1OC)C(C[C@H]1CN(C(=O)c3cccn3C)CC[C@H]1CC(=O)O)=NCC2	none
O=C(Nc1cccc(-c2nc3cc(Cl)ccc3o2)c1)c1cc([N+](=O)[O-])ccc1N1CCOCC1	none
CCC(N)(CC)c1cn(CC2CCCN(S(C)(=O)=O)C2)nn1 (configuration not stated)	none
O=c1[nH]c(C2CCCN(Cc3ccsc3)C2)nn1-c1ccccc1 (configuration not stated)	none
CCOc1ccc(-c2cn3c(n2)sc2cc(C(=O)NCCC4=CCCCC4)ccc23)cc1	Pf Dd2 inh 7.08µM
CC1Oc2ccc(NC(=O)c3ccc(F)cc3)cc2CN(Cc2ccc3c(c2)OCO3)C1=O (configuration not stated)	none
CCC(=O)N1CCc2cc(S(=O)(=O)CCC(=O)N3CCN(c4cccc(Cl)c4)CC3)ccc21	none
Cc1ccc(C2Cn3cnc(C(=O)N4CCC(C(=O)NCc5cc(F)ccc5F)CC4)c3CO2)cc1 (configuration not stated)	none
O=C(NCCC1=CCCN(CCCn2cccc2)C1)c1ccco1	none
O=C1Nc2ccccc2CC12CCN2Cc1ccc(OC(F)(F)F)cc1 (configuration not stated)	none
CCC1COCCN1Cc1cn(-c2ccccc2)nc1-c1ccc(OC)cc1F (configuration not stated)	Pf Dd2 inh 13µM
CC1=C(C(=O)Nc2ccccc2)C(c2cccc(C)c2)N2C(CC(=O)NC3CC3)=CSC2=N1 (configuration not stated)	none
COc1ccccc1-c1ccc(CN)cc1	none
CCCC(=O)Nc1c(C(=O)N2CCN(c3ccccc3)CC2)oc2ccccc12	none
COCCNC(=O)[C@@H]1C[C@@H](O)CN1C1CCN(C(=O)Cc2cccc(OC)c2)CC1	none
CCc1ccccc1NC(=O)c1ccc2c(c1)N(Cc1cc(C)ccc1C)C(=O)c1ccccc1S2(=O)=O	Pf Dd2 inh 7.1µM
COc1ccc(-c2nn(-c3ccccc3)cc2CN2CCC(CO)CC2)c(F)c1	none
COc1cccc(CN2CCc3nc(N4CCN(c5ncccn5)CC4)ncc3C2)c1	Pf Dd2 inh 11µM
CCCn1cc(S(=O)(=O)c2ccc(OC)cc2)c(=O)c2cc(F)c(N3CCCCCC3)cc21	Pf Dd2 inh 11.2µM
CN(C)C(=O)c1ccc(OC2CCN(C(=O)c3ccccc3C(F)(F)F)CC2)nc1	none
CN(C)c1nc(-c2ccccc2)nc2c1CCN(C(=O)C1CCOC1)C2 (configuration not stated)	none
Cc1ccc2nc(CO[C@H]3CN(C(=O)C4CC4)C[C@H]3F)[nH]c2c1	none
O=C(Cn1cc(S(=O)(=O)c2ccccc2)c(=O)c2cc(Cl)ccc21)Nc1ccc2c(c1)OCO2	Pf Dd2 inh 8.9µM
Cc1c(Cl)cccc1-n1ncc(C(=O)NC2CCCCC2)c1C1CCN(C(=O)OC(C)(C)C)CC1	none
COc1ccc(CN2CCC3(CC2)CC(O)CCO3)cc1 (configuration not stated)	none
O=C1CC(c2ccccc2)N(Cc2ccccn2)CCCCCN1 (configuration not stated)	none
Cc1coc2c(C)c3oc(=O)c(CCC(=O)NCCc4ccc(Cl)cc4)c(C)c3cc12	none
Cc1noc(C)c1C(=O)N1C[C@@H](CO)[C@H](c2ccccn2)C1	none
CCOc1ccc(/C=C/C(=O)Nc2sc3c(c2C(=O)OC)CCC3)cc1	none
CCn1cc(S(=O)(=O)N2C[C@H]3CN(CCO)C[C@@]3(C(=O)O)C2)cn1	none
Cc1cccnc1CN1CCN2C(=O)N(Cc3ccc(F)cc3)C[C@H]2C1	none
